Screens as filed in PubChem BioAssay.
ssDAF12 agonist – S. stercoralis DAF-12 nuclear receptor activators, primary screen, cell-based, luminescence, HEK293, GRIP1 co-expression, lit1-tk-luc; Nuclear hormone receptor DAF-12 (Strongyloides stercoralis); HEK293 ssDAF-12/GRIP1 lit1-tk-luc reporter; % of 3 µM dafachronic acid response; activation, % at 6.8 µM; 370,000 tested, 1% active;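 active = activation above the mean over all tested compounds plus 3 SD, cut at about 0.9% in these data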
hgDAF-12 ag – H. glycines DAF-12 receptor agonists, primary screen, cell-based, luminescence, HEK293, GAL4 fusion, UAS-luciferase | Nuclear hormone receptor DAF-12 (Heterodera glycines), GAL4 fusion | HEK293 GAL4-hgDAF12 UAS-luciferase reporter, agonist luminescence; normalized to butyrate control | activation, % at 6.8 µM | 370,000 tested, 1.8% active | AID 687014, 2013;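 active = activation above a cutoff set at the mean of all screened compounds plus 3 SD, cut at about 10% in these data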
DAX1 inh-1 – DAX1 (NR0B1) inhibitors on StAR promoter, primary screen, cell-based, luminescence, SF-1 (NR5A1), full-length DAX-1; HEK293T StAR-luciferase reporter, SF-1/DAX-1 repression relief; inhibition, % at 6.8 µM; AID 652010, 2013; 370,000 tested, 1.1% active;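 active = inhibition above the mean over all tested compounds plus 3 SD, cut at about 3.6% in these data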;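 also: higher inhibition means more luminescence from relief of DAX-1 repression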
hcDAF-12 act – H. contortus DAF-12 nuclear receptor activators, primary screen, cell-based, luminescence, HEK293, lit1-tk-luc reporter; HEK293 hcDAF-12 lit1-tk-luc reporter; 0% DMSO, 100% Δ7-dafachronic acid; activation, % at 6.8 µM; 370,000 tested, 1.4% active;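 active = activation above the mean of all tested compounds plus 3 SD, cut at about 5.5% in these data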
DAX1 inh-2 – DAX1 (NR0B1) inhibitors, primary screen, cell-based, HEK293, Gal4-DAX1, luciferase luminescence | Nuclear receptor subfamily 0 group B member 1 (Homo sapiens), P51843 | HEK293 Gal4-DAX1 luciferase reporter | inhibition, % at 6.75 µM | 340,000 tested, 0.99% active | AID 504766, 2011;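 active = inhibition above the mean over all tested compounds plus 3 SD, cut at about 4.2% in these data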;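 also: inhibition shows as a rise in luminescence from relieved DAX1 repression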
DAX1 conf – DAX1 (NR0B1) inhibitors relieving SF-1 repression, confirmation, cell-based, luminescence, HEK293T, full-length DAX-1, SF-1 activated StAR promoter. AID 652134, 2013. 2,400 tested, 87% active. inhibition, % at 6.8 µM. shares compounds with DAX1 inh-1. HEK293T StAR-promoter luciferase reporter, SF-1/DAX-1 repression;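 active = inhibition above the average of every tested compound plus 3 SD, cut at about 3.8% in these data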
SF1 AF2mut Luc – StAR reporter signal changes without DAX1, counter-screen for DAX1 inhibitor project, cell-based, luminescence, AF-2 mutant SF-1, transactivation; shares compounds with DAX1 inh-1; HEK293 StAR-luciferase, SF-1 AF2 mutant; inhibition, % at 6.8 µM; 2,400 tested, 78% active; AID 652136, 2013;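 active = inhibition above the mean of all tested compounds plus 3 SD, cut at about 3% in these data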
LXRb hcDAF ctr – LXR agonists, Gal4 luciferase reporter, confirmation, counter-screen for hcDAF-12 agonist project, cell-based, luminescence, HEK293, H. contortus campaign; AID 743027, 2013; shares compounds with hcDAF-12 act; activation, % at 6.8 µM; HEK293 Gal4-LXR tk-luc reporter, 24 h; normalized: DMSO 0%, positive control 100%; 3,400 tested, under 10 active;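 active = mean percent activation of the reporter above a cutoff set as the average over tested compounds plus their standard deviation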
Target sequence (P55055 whole entry, looked up, the tested form may be a part): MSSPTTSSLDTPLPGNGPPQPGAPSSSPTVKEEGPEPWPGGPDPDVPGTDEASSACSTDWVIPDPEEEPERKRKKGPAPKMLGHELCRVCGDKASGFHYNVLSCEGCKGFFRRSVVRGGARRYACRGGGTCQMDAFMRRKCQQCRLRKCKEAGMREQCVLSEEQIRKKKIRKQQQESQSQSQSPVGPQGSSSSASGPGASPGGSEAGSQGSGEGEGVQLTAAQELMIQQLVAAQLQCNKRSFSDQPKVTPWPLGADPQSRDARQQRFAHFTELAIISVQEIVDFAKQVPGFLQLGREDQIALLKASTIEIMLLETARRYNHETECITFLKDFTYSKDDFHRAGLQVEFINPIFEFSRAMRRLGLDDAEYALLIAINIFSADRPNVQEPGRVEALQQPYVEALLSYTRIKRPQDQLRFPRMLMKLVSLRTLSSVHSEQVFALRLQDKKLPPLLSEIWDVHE
hcDAF12 conf – H. contortus DAF-12 receptor agonists, confirmation, cell-based, luminescence, HEK293, lit1-tk-luc, triplicate; HEK293 hcDAF-12 lit1-tk-luc reporter; % of Δ7-dafachronic acid response; activation, % at 6.8 µM; 3,400 tested, 61% active; shares compounds with hcDAF-12 act;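 active = mean activation across triplicate tests above the threshold derived from the earlier primary screen, cut at about 5.5% in these data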
hgDAF12 ag – H. glycines DAF-12 receptor agonists, confirmation, cell-based, luminescence, HEK293, GAL4-LBD fusion; shares compounds with hgDAF-12 ag; 3,300 tested, 80% active; AID 743050, 2013; activation, % at 6.8 µM; HEK293 GAL4-hgDAF12 luciferase reporter, agonist mode; percent of butyrate response;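 active = mean activation over triplicate wells above the hit cutoff derived from the earlier primary screen, cut at about 11% in these data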
LXRb DAF12 ctr – LXR agonists, Gal4 luciferase reporter, confirmation, counter-screen for hgDAF-12 agonist project, cell-based, luminescence, HEK293, H. glycines campaign. shares compounds with hgDAF-12 ag. 24 h. activation, % at 6.8 µM. 3,300 tested, under 10 active;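 active = mean activation of the triplicate above a set limit carried over from the primary screen, none filed active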
Numbers stand for hits; . = inactive; / = no result shown. Most compounds without a hit are left out; they make up all but 4.1% or so of the library.

SMILES	ssDAF12 agonist	hgDAF-12 ag	DAX1 inh-1	hcDAF-12 act	DAX1 inh-2	DAX1 conf	SF1 AF2mut Luc	hgDAF12 ag	LXRb DAF12 ctr	others
Brc1ccc(OCc2cn3ccccc3n2)cc1	.	19.9	6.5	.	.	9.2	4.6	15.6	.
N#Cc1ccccc1OCC(=O)Nc1ccc2c(c1)OCO2	.	20	5.9	.	.	6.5	4.0	13	.
Cc1ccc(C(=O)Oc2oc(-c3ccco3)nc2C=Nc2ccc(Cl)cc2)cc1	.	.	4.6	8.3	.	7.9	4.7	/	/	LXRb hcDAF ctr=.;hcDAF12 conf=.
COC(=O)[C@@H]1C[C@@]2(c3ccccc3)c3ccccc3N(S(=O)(=O)c3ccccc3)[C@H]2N1C(=O)CNC1CCCCC1	.	.	.	.	/	/	/	/	/
CC1CCN(C(=O)c2ccc3ccccc3c2)CC1	.	13.6	7.9	.	.	6.8	3.8	14.7	.
Cc1ccc(-n2ncc3c(SCC(=O)NNC(=O)C(C)C)ncnc32)cc1	.	.	.	.	.	/	/	/	/
CC(C)Oc1ccc(CN2CCC2(C)C(=O)NCc2cccc3ccccc23)cc1 (configuration not stated)	.	.	.	.	/	/	/	/	/
Cc1ccc(NC(=O)c2ccccc2)s1	.	20	4.5	6.9	.	15	11	15	.	LXRb hcDAF ctr=.;hcDAF12 conf=8.3
O=C(Nc1nc2cc3c(cc2s1)OCO3)C1CCCCC1	.	14	12	9.8	.	15	7.7	16	.	LXRb hcDAF ctr=.;hcDAF12 conf=.
c1ccc(-c2ccc(-c3nc(-c4ccccn4)no3)cc2)cc1	.	.	.	.	.	/	/	/	/
CN(C)[C@H]1CCN(c2ccc3c(c2)O[C@H]2CCN(C2)S3(=O)=O)C1	.	.	.	.	/	/	/	/	/
COC(=O)C1CN(Cc2cn(Cc3ccc(OC)cc3)nn2)CCS(=O)(=O)N1Cc1ccc(F)cc1 (configuration not stated)	.	.	.	.	/	/	/	/	/
COc1ccc(-n2c(SCC(=O)N3CCCCC3C)nnc2-c2ccncc2)cc1 (configuration not stated)	.	.	.	.	/	/	/	/	/
Cc1ccsc1C(=O)N/N=C/c1ccc2c(c1)OCO2	.	15	7.7	9.1	.	15	9.4	/	/	LXRb hcDAF ctr=.;hcDAF12 conf=6.6
Cc1cc(C)cc(C(=O)OCCN2CCN(C3CN(Cc4cn(Cc5ccc([N+](=O)[O-])cc5)nn4)S(=O)(=O)C3)CC2)c1 (configuration not stated)	.	.	.	.	/	/	/	/	/
COc1ccc(S(=O)(=O)N2CCC(c3nc4ccccc4[nH]3)CC2)cc1	.	.	.	.	.	/	/	/	/
Cc1ccccc1/C=N/NC(=O)c1sccc1C	2.0	27	6.2	12	.	15	10	/	/	LXRb hcDAF ctr=.;hcDAF12 conf=.
Cc1cc(NC(=O)c2ccc3sc([C@@H]4O[C@H](CO)[C@H](O)[C@H](O)[C@H]4O)nc3c2)no1	.	.	.	.	/	/	/	/	/
c1ccc(COc2ncnc3c2ncn3CCCN2CCN(c3ncccn3)CC2)cc1	.	.	.	.	.	/	/	/	/
COc1ccc2cc(CCC(C)=O)ccc2c1	.	14.4	5.2	.	.	9.6	7.9	16.0	.
O=C(NCCc1ccc(F)cc1)c1ccc2c(c1)ncn2C1CCCCC1	.	.	.	.	/	/	/	/	/
CCOC(=O)C1(Cc2ccccc2)CCN(Cc2ccc(C)cc2)CC1	.	.	.	.	/	/	/	/	/
COc1ccccc1NC(C)=O	.	.	.	.	.	/	/	/	/
O=c1c2ccccc2nnn1CCc1ccccc1	.	15.8	10.0	7.1	.	11.8	6.4	15.2	.	LXRb hcDAF ctr=.;hcDAF12 conf=7.8
Oc1cccc(/C=N/Nc2cccc3cccnc23)c1	3.7	23	5.7	21	.	20	10	/	/	LXRb hcDAF ctr=.;hcDAF12 conf=25
SMILES	ssDAF12 agonist	hgDAF-12 ag	DAX1 inh-1	hcDAF-12 act	DAX1 inh-2	DAX1 conf	SF1 AF2mut Luc	hgDAF12 ag	LXRb DAF12 ctr	others
O=c1c2ccccc2nnn1CSc1ccccc1F	.	13.9	6.5	5.9	.	11.0	5.3	15.1	.
CCC(CO)Nc1ncnc2c1cnn2-c1ccc(OC)cc1 (configuration not stated)	.	16.4	5.1	.	.	8.4	4.4	.	.
O=C(Oc1ccc([N+](=O)[O-])cc1)O[C@H]1CC[C@@]23CCCN2C(=O)CCC[C@H]3C1	.	.	/	.	/	/	/	/	/
O=C(OCC#CCSc1nnc(-c2cccc3ccccc23)o1)c1ccc(Cl)c(C(F)(F)F)c1	.	.	/	.	/	/	/	/	/
O=C(Nc1ccncc1)c1cc2ccccc2cc1O	.	12	6.2	6.7	.	7.3	5.8	/	/	LXRb hcDAF ctr=.;hcDAF12 conf=6.3
O=C(CSc1nnc(NC(=O)c2ccc(F)cc2)s1)NCc1ccco1	.	14	6.5	.	.	9.3	5.1	12	.
COc1ccc2nc(N3C(=O)C(O)=C(C(=O)c4ccco4)C3c3ccc(C)o3)sc2c1 (configuration not stated)	.	.	.	.	.	/	/	/	/
COc1ccc(C(=O)Nc2ccc3c(c2)n(C)c(=O)n3C)cc1OC	.	.	.	.	.	/	/	/	/
Cc1ccc(OCC(=O)N2CCc3ccccc32)cc1	1.6	22	5.1	11	.	15	9.1	13	.	LXRb hcDAF ctr=.;hcDAF12 conf=5.7
CCOC(=O)CCC(=O)N1CCOCCN(C(=O)CCC(=O)OCC)CCOCC1	.	.	.	.	.	/	/	/	/
COC(=O)[C@]12C[C@H](CC(=O)N3CCOCC3)C(=O)N(CCc3ccc(OC)c(OC)c3)C1=C[C@H](COCc1ccccc1)O[C@@H]2C	.	.	.	.	/	/	/	/	/
Fc1cccc(/C=N/Nc2ccc3ccccc3n2)c1	1.7	20.9	6.7	11.6	.	16.3	6.6	19.7	.	LXRb hcDAF ctr=.;hcDAF12 conf=11.4
